In ChEMBL document CHEMBL3988442, “University of Dundee, Small-Polar-MMV Screening Library” (2021):
The campaign covered roughly 69,000 compounds. About 420 (0.61%) showed an effect of 50% or more. The full list was thinned out, with strong results kept by preference.

Biological target: T1, Histidine--tRNA ligase (Leishmania infantum) (UniProt A4I591)
T1 sequence (whole entry): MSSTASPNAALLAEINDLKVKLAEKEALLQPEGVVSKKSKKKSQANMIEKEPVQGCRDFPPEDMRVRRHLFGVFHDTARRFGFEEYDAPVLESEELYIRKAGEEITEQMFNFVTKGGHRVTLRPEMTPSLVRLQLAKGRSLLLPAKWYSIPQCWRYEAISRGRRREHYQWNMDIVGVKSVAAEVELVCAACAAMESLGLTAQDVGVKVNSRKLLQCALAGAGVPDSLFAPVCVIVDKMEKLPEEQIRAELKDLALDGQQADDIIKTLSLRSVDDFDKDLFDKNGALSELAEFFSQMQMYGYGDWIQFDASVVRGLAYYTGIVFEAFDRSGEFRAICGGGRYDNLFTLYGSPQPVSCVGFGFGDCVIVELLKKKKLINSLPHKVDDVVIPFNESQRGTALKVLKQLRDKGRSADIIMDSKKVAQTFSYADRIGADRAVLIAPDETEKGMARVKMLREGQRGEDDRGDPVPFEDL
Assay: Leishmania infantum Histidine tRNA synthetase (LdHisRS)
Format: functional
Parameters: scale not given: in the data most compounds retested in dose-response had high values
Settings: 30 µM

Row | SMILES | Percent Effect [%]
1 | O=C(NC[C@H]1CCCC[C@H]1O)c1ccc2nc(-c3ccco3)[nH]c2c1 | 63.4
2 | Cc1nc(CN2C(=O)CC[C@@H]3[C@H]2CCN3C(=O)C2CCCO2)cs1 (stereo partly specified) | 15.4
3 | Cc1nccc([C@H]2C[C@@H]3CCN(S(=O)(=O)C4CC4)C[C@H]3O2)n1 | 11.1
4 | CNc1nc2c(s1)C(c1ccccc1Cl)CC(=O)N2 (stereo unspecified) | 57.5
5 | NCC1Cc2cccc(-c3nccc(N4CCC(O)CC4)n3)c2O1 (stereo unspecified) | 34.3
6 | COc1ccc(CN2C[C@@H]3OCCN(CCN4CCCC4)[C@@H]3C2)cc1 | 0.917
7 | Cc1ccccc1C(=O)NCc1ccc(N2CCNC(=O)C2)cc1 | 44.2
8 | CNc1nc(C)c(-c2nc(-c3c(C)ncc4c3CCNC4)no2)s1 | 7.79
9 | O=C1CO[C@H]2CN(S(=O)(=O)c3ccccc3)C[C@H]2N1Cc1ccccc1 | 25
10 | COCC1CCN(C(=O)c2cc(-c3ccco3)nc3c(Cl)cccc23)C1 (stereo unspecified) | 11.7
11 | Cc1ccccc1NC1CCN(C(=O)CCc2ccco2)CC1 | 12.5
12 | CN(C)CCN1C(=O)C[C@@H]2[C@@H]1CCN2S(=O)(=O)c1ccccc1 | 13.6
13 | Cc1cnc(NC(=O)c2csc(NC3CCCC3)n2)s1 | 21.4
14 | CCCc1ccc(CN2CCN(C(=O)NCC)[C@H]3CS(=O)(=O)C[C@H]32)o1 | 13.2
15 | O=C([C@@H]1COC[C@H]2CN(C3CCOCC3)C[C@H]21)N1CCOCC1 | 30.6
16 | Fc1ccc(F)c(CN2CCC(c3cc4ncccc4cn3)CC2)c1 | 35.2
17 | Cc1noc(C)c1CC(=O)N1CCC(Nc2cccnn2)CC1 | 12.5
18 | Cc1nc[nH]c1CN1CCN(C(=O)CN2CCCC2)[C@H]2CS(=O)(=O)C[C@H]21 | 15.6
19 | Cc1cccc(C)c1-c1cc(NCCO)nc2[nH]ccc12 | 10
20 | CC(CNC(=O)c1cnccn1)Oc1ccc(F)cc1 (stereo unspecified) | 5.31
21 | CC(C)c1nnc(N2C[C@@H]3CC[C@H](C2)N(Cc2ccccc2)C3)s1 | 59.5
22 | Cc1ccc(CN2CCN(C(=O)C3CCC3)[C@@H]3CS(=O)(=O)C[C@@H]32)cc1C | 20.6
23 | O=C(CN1CCN(c2ncccn2)[C@@H]2CS(=O)(=O)C[C@@H]21)N1CCCCC1 | -8.22

Row | SMILES | Percent Effect [%]
24 | Cc1ccc(CN2C[C@@H](OCc3csc(C)n3)[C@H]3COC[C@H]32)s1 | 21
25 | COC[C@@H]1CC[C@H]2[C@H](CCN2C(=O)c2ccncc2F)O1 | 22.6
26 | COc1ccc(OC)c(C2CC(=O)Nc3nc(N4CCOCC4)sc32)c1 (stereo unspecified) | 102
27 | N#Cc1ccc(N2CCCC3(CCN(c4cccnc4)CC3)C2)cc1 | 51.4
28 | COc1ccc(-n2c(CCC(=O)O)nc3ccccc32)cc1CO | 60
29 | NCCc1cccc(CN2CCN(c3cccc(Cl)c3)C(=O)C2)c1 | 14.8
30 | c1ccc(-c2cc(CN3C[C@@H]4CC[C@H](C3)N(CC3CCC3)C4)on2)cc1 | 51.7
31 | CN(CCCOc1ccccc1Cl)C(=O)CN1C[C@@H]2CC[C@H](CC1=O)N2 | 17.7
32 | NC(=O)c1cnc2n1CCN(C(=O)c1ccc(-c3cc[nH]n3)cc1)C2 | 14.9
33 | Cc1noc(C(C)Nc2ccc3oc(=O)[nH]c3c2)n1 (stereo unspecified) | 16.4
34 | Cn1ccnc1Sc1ccc(S(N)(=O)=O)cn1 | 10.3
35 | CCn1nc2c(cc1=O)CN(Cc1nnc(C3CC3)o1)CC2 | 22.6
36 | CN(C)CCNC(=O)C1Cc2nc(-c3ccccc3)sc2N1CC1CC1 (stereo unspecified) | 20.8
37 | CC(C)NC(=O)[C@@H]1C[C@@H]2CCN(Cc3ccoc3)C[C@H]2O1 | 17.3
38 | CC(C)NC(=O)N1CC[C@H]2N(C)CC[C@@]2(C(=O)Nc2cccnc2)CC1 | 9.91
39 | O=C(NCc1ccco1)[C@H]1C[C@@H]2CCN(c3cccc(F)c3)C[C@H]2O1 | 25
40 | COc1ccc(CNC(=O)Nc2ccc(CN3CCOC3=O)cc2)cc1 | 15.2
41 | O=C(c1ccco1)N1CC[C@H]2[C@H]1CCN2S(=O)(=O)C1CC1 | 5.26
42 | NC(=O)c1ccc(N2CCCCC2)c(NC(=O)c2cc(Br)ccc2Cl)c1 | 80.7
43 | CN(Cc1ccco1)[C@@H]1CN(Cc2nccn2C)[C@@H]2CCCO[C@H]12 | 27
44 | CN(C)C(=O)[C@@H]1CCO[C@@H]2CCN(c3ncccn3)C[C@@H]21 | 0
45 | Cc1ccccc1CN1C[C@@H]2CC[C@H](C1)N(CC1CCC1)C2=O | 34.4
46 | COc1ncc(-c2cc(-c3ccn(C)c3)nc(N)c2C#N)cn1 | 35.4

Row | SMILES | Percent Effect [%]
47 | NC[C@H]1CC[C@H](C(NC(=O)c2ccccc2)c2ccccn2)CC1 (stereo partly specified) | 22.9
48 | Cn1ccc(CN2CCC(CC(=O)NC3CCCC3)CC2)cc1=O | -8.33
49 | Cc1nc(CN)cc(N2CCC(O)(c3ccc(Cl)cc3)CC2)n1 | 7.04
50 | NCC1CCN(C2CCN(c3ccc(-c4ccco4)cc3)CC2)C1 (stereo unspecified) | 64.3
51 | O=C(Nc1c(N2CCCC2)cccc1N1CCCC1)c1cnsn1 | 15.4
52 | Cc1ccccc1CN1C[C@@H]2COC[C@]2(CNC(=O)C2CCC2)C1 | 13.9
53 | CC(=O)c1ccc(C(=O)N2C[C@@H]3CC[C@H](C2)N(Cc2ccccc2)C3)s1 | 30.1
54 | O=C(NCc1cccnc1N1CCc2ccccc2C1)c1cnc[nH]1 | 18.6
55 | Cc1ncsc1CN1C[C@@H]2COC[C@]2(C(=O)NC2CC(F)(F)C2)C1 | 20
56 | Cn1cccc1C(=O)N1CCO[C@@H]2CN(Cc3ccco3)C[C@@H]2C1 | 11.8
57 | CN(C)CC1CN(Cc2coc(-c3cccs3)n2)CCO1 (stereo unspecified) | 14.9
58 | Cc1ccc(CN2C[C@@H]3C[C@H](C(=O)NCC4CC4)N(C)[C@@H]3C2)o1 | 10.1
59 | COc1cccc(-c2n[nH]c3c2CN(C(=O)c2cc(C)n(C)n2)CC3)c1 | 0
60 | CCC[C@@H]1CN(C(=O)c2cc3ccccc3cc2O)C[C@H]1N(C)C | 77.1
61 | N#Cc1cccc(CN2C[C@@H](NC(=O)C3CC3)[C@H]3OCCC[C@H]32)c1 | -2.75
62 | Cc1noc(C)c1C(=O)N1C[C@H]2CCC[C@@]2(COc2ccccn2)C1 | 17.6
63 | CC(C)c1ccc(C(=O)O)cc1S(=O)(=O)Nc1ccc(=O)n(C)c1 | 84.6
64 | c1ccc(-c2noc(CNC3CCCN(c4cccnn4)C3)n2)nc1 (stereo unspecified) | 67.7
65 | c1cnn(CCCO[C@@H]2CC[C@H]3[C@H]2OCCN3CC2CCOCC2)c1 | 13.9
66 | Cc1ccc(C(=O)N2CCn3cnc(COCC4CC4)c3C2)cn1 | 15
67 | NC(=O)c1ccc(N2CCCCC2)c(NC(=O)c2ccc(Br)cc2)c1 | 20.4
68 | N#Cc1ccc(OC[C@]23COC[C@H]2CN(c2ncccn2)C3)nc1 | 5.56
69 | CCOc1ccc2nc(CN3CCC(CN)C3)ccc2c1 (stereo unspecified) | 52.2

Row | SMILES | Percent Effect [%]
70 | Cn1nc2c(cc1=O)CN(c1ncnc3sccc13)CC2 | 100
71 | CN1C(=O)[C@H]2CC[C@@H]1CN(C(=O)Nc1ccccc1C(F)(F)F)C2 | 7.84
72 | COC(=O)C1CCN(c2cc(C)nc(-c3ccncc3)n2)CC1 | 37.6
73 | Cc1nc(CO[C@H]2CN(C(=O)c3cnoc3C)[C@@H]3COC[C@H]23)cs1 | 10
74 | CCN1C(=O)CC[C@@H]2[C@H]1CCN2S(=O)(=O)Cc1ccc(C)cc1 | 8.06
75 | CCOc1cccc(C(=O)N2C[C@H]3CC[C@@H]2CN(C(=O)C2CCC2)C3)c1 | 4
76 | CC/N=c1/c(NC(=O)NCCOC)c(O)oc2ccccc12 | 12.4
77 | Cc1ccc2[nH]c(CO[C@H]3CN(C(=O)C4CC4)C[C@H]3F)nc2c1 | 4.05
78 | Cc1noc([C@H]2C[C@H]3OCC[C@H]3N(S(C)(=O)=O)C2)n1 | -20.2
79 | Cc1cc2nc(SCC(=O)N3CCCC3)n(C)c(=O)c2[nH]1 | 5.26
80 | COc1c(NC(=O)N(C)CCOc2ccccc2)c(C)nn1C | 24.1
81 | CNC(=O)N1C[C@H]2C[C@H](C(=O)Nc3ccccc3)[C@@H](C1)O2 | 19.6
82 | Cn1cccc1C(=O)NC[C@]12COC[C@H]1CN(Cc1nccs1)C2 | 12.8
83 | CC(C)C(=O)N1CC[C@H]2N(C)CC[C@@]2(C(=O)Nc2ccccc2)CC1 | 2.7
84 | Cc1ccc(-n2c(COCC(=O)O)nc3c(C)cccc32)nc1 | 25
85 | COc1ccc(-c2noc(CN3CCc4cncnc4C3)n2)cc1 | 50.4
86 | CCC1CN(CCNC(C)=O)CCN1CCOC (stereo unspecified) | 4.76
87 | Cc1nnc2n1CCN(C(=O)c1ccc(Cn3cccc3)cc1)C2 | 51.7
88 | Cc1ccc(CN2C[C@H]3C[C@H](C(=O)Nc4cccnc4)[C@@H](C2)O3)cc1 | 22
89 | COc1ccccc1C1(CNCc2ccc([S+](C)[O-])cc2)CC1 (stereo unspecified) | 12.1
90 | CCC(C#N)NC(=O)c1sccc1OC (stereo unspecified) | 10.6
91 | CO[C@H]1CN(C(=O)c2ccc[nH]2)[C@@H]2COC[C@H]12 | -140
92 | NC(=O)[C@@H]1CN2CCN(C(=O)C3CC3)C[C@@H]2[C@H]1c1ccccc1 | 2.04

Row | SMILES | Percent Effect [%]
93 | CN(C)C[C@H]1OC[C@@H]2CCN(S(=O)(=O)c3ccc(F)cc3)C[C@@H]21 | -4.59
94 | O=C1N(c2ccccc2)C[C@H]2CN(C3CCC3)CCN12 | 22.2
95 | Cc1ccoc1C(=O)N1C[C@H](OCC2CC2)[C@H]2OCCC[C@H]21 | 2.65
96 | CCS(=O)(=O)N1CCO[C@H]2[C@H](OCC3CCCC3)CC[C@@H]21 | 20.8
97 | Cn1cccc(NC(=O)NCCc2cccc(O)c2)c1=O | 55
98 | CCOC(=O)[C@]12CCCN(Cc3nccs3)C[C@H]1CN(C(C)=O)C2 | 10.7
99 | Cc1ccc(CNC(C)(C)c2noc(C(C)(C)C)n2)o1 | 27.1
100 | Cc1cc(O)ncc1NS(=O)(=O)c1cccc(F)c1F | 95.2
101 | CCC1CN(CC(=O)N2CCC2)CCN1CCOC (stereo unspecified) | 28.6
102 | COc1cc(N2C[C@@H]3COC[C@]3(C(=O)NCc3ccccn3)C2)ncn1 | 5.26
103 | CCCS(=O)(=O)N1C[C@@H](Oc2ccccn2)[C@H]2OCCC[C@H]21 | 9.73
104 | COc1ccccc1C1(CNCc2cccc(O)c2)CCOCC1 | 109
105 | CN(C(=O)c1ccccc1NCC(=O)O)C(C1CC1)C1CC1 | -4.2
106 | CS(=O)(=O)N1C[C@@H]2COC[C@@H](CC(=O)N3CCCO3)[C@@H]2C1 | 7.89
107 | CC(C)CNC(=O)[C@H]1C[C@@H]2CN(C(=O)NCC3CCCCC3)C[C@H]1O2 | 17.2
108 | O=C1C[C@H]2[C@@H](CCN2C(=O)Cc2ccccc2)N1Cc1cccnc1 | 9.62
109 | Cn1cc(NC(=O)N2CCCC2c2ccccn2)ccc1=O (stereo unspecified) | 108
110 | O=C(Cc1csc(-c2ccco2)n1)N1CCN(c2nccs2)CC1 | 20
111 | c1ccc(Oc2nccc3occc23)c(CN2CCCCC2)c1 | 23.7
